Consider 16 compounds from PubChem BioAssay (NCATS).

One assay relates to Hek293T. The experiment in a line: Primary qHTS to identify gynecologic anti-cancer compounds using libraries of approved drugs and bioactive compounds (AID 1345084). Also: nearly all actives have a fitted effect of over 55% in size. Particulars: Gynecologic cancer cell panel viability, ATPlite luminescence, 48 h, control line for the selectivity index; series mostly up to 57.5 µM. A digest of the protocol: (§1)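 In this quantitative HTS, cell killing is estimated from loss of ATP-dependent luciferase light. Cells see five compound concentrations over a 48 h exposure.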
For orientation: qHTS replaces the single test concentration by a dilution series.

In another assay the test system is JEG-3. The assay is described as above. Particulars: Gynecologic cancer cell panel viability, ATPlite luminescence, 48 h; series mostly up to 57.5 µM. A digest of the protocol: as §1
For orientation: In ATP-based viability assays light output follows the ATP content of the culture.

A further assay concerns PA-1. Described as above. Particulars: Gynecologic cancer cell panel viability, ATPlite luminescence, 48 h; series mostly up to 57.5 µM. A digest of the protocol: as §1
A further assay concerns SKOV3. The assay is described as above. Particulars: Gynecologic cancer cell panel viability, ATPlite luminescence, 48 h; series mostly up to 57.5 µM. A digest of the protocol: as §1
Another assay deals with Tov-21-G. Described as above. Particulars: Gynecologic cancer cell panel viability, ATPlite luminescence, 48 h; series mostly up to 57.5 µM. A digest of the protocol:
as §1

The subject of another assay is Tov112D. Described as above. Particulars: Gynecologic cancer cell panel viability, ATPlite luminescence, 48 h; series mostly up to 57.5 µM. A digest of the protocol:
as §1

A short description of assay [1]: Drug repurposing screens with cells derived from glioblastoma tumor samples (AID 1345199). Also: nearly all actives have a fitted effect of over 40% in size. Particulars: GBM patient neurospheres viability, ATP luminescence, 48 h. A digest of the protocol: (§2)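 Four patient lines of CD133+ GBM neurospheres were screened at several concentrations; hits were retested in those lines plus three slower-growing GBM lines, using 48-hour treatment and ATP-based viability.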

The next assay has as its system astro. Described as above. Particulars: viability, ATP luminescence, 48 h; series mostly up to 45.9 µM. A digest of the protocol: as §2
In a further assay the test system is OV90. The experiment in a line: Primary qHTS to identify gynecologic anti-cancer compounds using libraries of approved drugs and bioactive compounds (AID 1345084). Also: nearly all actives have a fitted effect of over 55% in size. Particulars: Gynecologic cancer cell panel viability, ATPlite luminescence, 48 h; series mostly up to 57.5 µM. A digest of the protocol: as §1
Setting [2] is: at 108 µM (top of the series), tumour line B.
Where [3] appears, read: at 108 µM (top of the series), tumour line D.
The mark [4] stands for this setting: at 45.9 µM (top of the series), tumour line B.
The mark [5] stands for this setting: at 45.9 µM (top of the series), tumour line D.
Where [6] appears, read: at 46 µM (top of the series), tumour line A.

Records with an inconclusive call do not appear. Values without a mark were called inactive. Activity calls are given as the source filed them. Calls follow the shape of the dose curve; as a rule, active = well fitted curve in the direction sought with a large enough effect; inconclusive = small, poorly fitted or top-dose-only effect, or another doubt; inactive = no such curve, though single readings can be large; an effect the other way counts as inactive or inconclusive.
% is scaled to controls: 0 for no effect and ±100 for the full control effect; potency is read from the fitted curve at half-maximal effect.

As for `C[C@H](CN1CCOCC1)C(C(=O)N1CCCC1)(c1ccccc1)c1ccccc1`, the Potency entry with Hek293T, in the assay on JEG-3, with PA-1, in the assay on SKOV3, with Tov-21-G and with Tov112D was “inactive” each time. The Potency result in the assay with astro is “inactive”. Further, the activity, negative = cell killing in assay [1] (setting [2]) was -15.2%; in assay [1] (setting [3]) it was -29.8%. Moreover, the Potency in assay [1] (tumour line A) is 35.5 µM (active).
With `Cc1ncc2n1-c1ccc(Cl)cc1C(c1ccccc1F)=NC2`, the Potency result in the assay on Hek293T, in the assay on JEG-3, with PA-1, in the assay on SKOV3, in the assay with Tov-21-G and in the assay on Tov112D was “inactive” in each case. In addition, the figures for the activity, negative = cell killing in assay [1] (setting [4]) and in assay [1] (setting [5]) were -17.8% and -1.25%, respectively.
For `CNC(=O)Oc1cccc2ccccc12`, the Potency entry in the assay on Hek293T, in the assay with JEG-3, in the assay with PA-1, in the assay with SKOV3, in the assay with Tov-21-G and in the assay with Tov112D was “inactive” throughout. Besides, the Potency in [1] (tumour line A) is 35.5 µM (active).
As to `CCc1cc(OC)c(C[C@H](C)N)cc1OC`, the Potency result in the assay with Hek293T, in the assay with JEG-3, with PA-1, with SKOV3, with Tov-21-G and in the assay on Tov112D was “inactive” throughout. For the same compound, the Potency result in the assay with astro was “inactive”. Also, the activity, negative = cell killing in assay [1] (setting [2]) was -24.5%; in [1] (setting [3]) it was -14.6%. The Potency in [1] (tumour line A) is 31.6 µM (active).
Take `O=C(CCl)c1ccc(Cl)cc1Cl`: the Potency entry with Hek293T, in the assay with JEG-3, in the assay with OV90, in the assay with PA-1, in the assay on SKOV3 and with Tov-21-G was “inactive” throughout. Moreover, the Potency result in the assay with Tov112D was “inactive”. For the same compound, the activity, negative = cell killing in assay [1] (setting [5]) is -23.6%. In the assay with astro, the Potency was 12.6 µM (active).
As for `O=C(O)c1nn(Cc2ccc(Cl)cc2Cl)c2ccccc12`, the Potency entry in the assay with Hek293T, with JEG-3, in the assay with PA-1, in the assay with SKOV3, in the assay with Tov-21-G and in the assay with Tov112D was “inactive” in each case. The Potency entry in the assay with astro was “inactive”. The activity, negative = cell killing in assay [1] (setting [4]) is -14.7%; in assay [1] (setting [6]) it was -31.3%.
Regarding `CN1C2CCC(C)(C)C1CC(OC(=O)C(O)(c1cccs1)c1cccs1)C2` (centres undefined), the Potency result in the assay on Hek293T, in the assay with JEG-3, with PA-1, in the assay with SKOV3, in the assay with Tov-21-G and with Tov112D was “inactive” in each case.
As for `COc1cc(C[C@@H](C)N)c(OC)cc1Br`, the Potency entry with Hek293T, in the assay on JEG-3, with PA-1, in the assay with SKOV3, in the assay on Tov-21-G and in the assay with Tov112D was “inactive” throughout. The activity, negative = cell killing in assay [1] (setting [2]) was -21.6%. For the same compound, the Potency in [1] (tumour line A) is 35.5 µM (active).
As for `c1ccc2nc(N3CCNCC3)ccc2c1`, the Potency result with Hek293T, in the assay with JEG-3, in the assay on PA-1, in the assay with SKOV3, with Tov-21-G and in the assay with Tov112D was “inactive” each time.
As to `CN(C)CCc1c[nH]c2cccc(O)c12`, the Potency result in the assay with Hek293T, in the assay on JEG-3, with OV90, in the assay with PA-1, in the assay with Tov-21-G and in the assay with Tov112D was “inactive” in each case. The activity, negative = cell killing in assay [1] (at 91.6 µM (top of the series), tumour line B) was -8.47%; in assay [1] (at 91.6 µM (top of the series), tumour line D) it was -23.4%.
Regarding `CC[C@H]1C[C@@H]2C[C@H]3c4[nH]c5ccc(OC)cc5c4CCN(C2)[C@@H]13`, the Potency entry in the assay on Hek293T, in the assay on JEG-3, in the assay with SKOV3, in the assay with Tov-21-G and in the assay on Tov112D was “inactive” throughout. The Potency in the assay on OV90 is 31.6 µM (active).
Take `CN1C(=O)CN=C(c2ccccc2)c2cc([N+](=O)[O-])ccc21`: the Potency entry with Hek293T, in the assay with JEG-3, with OV90, with PA-1, in the assay on Tov-21-G and in the assay on Tov112D was “inactive” in each case. Moreover, the Potency result in the assay with astro is “inactive”. The activity, negative = cell killing in assay [1] (setting [4]) was 1.05%; in assay [1] (setting [5]), -22.1%; in assay [1] (setting [6]) it was -31.9%.
Turning to `COc1ccc(OC)c(CC(C)N)c1` (centres undefined), the Potency result with Hek293T, in the assay with JEG-3, in the assay on OV90, in the assay with PA-1, in the assay with Tov-21-G and with Tov112D was “inactive” in each case. The results for the activity, negative = cell killing in assay [1] (setting [2]) and in assay [1] (setting [3]) were -6.52% and -16.6%, respectively.
In the case of `CC(C)[N+](C)(CCC(C(N)=O)(c1ccccc1)c1ccccc1)C(C)C`, the Potency entry in the assay on Hek293T, in the assay on JEG-3, with PA-1, with SKOV3, in the assay with Tov-21-G and in the assay on Tov112D was “inactive” in each case. For the same compound, in the assay with astro, the Potency result is “inactive”. Moreover, the activity, negative = cell killing was -18% in assay [1] (at 21.2 µM (top of the series), tumour line B) and -25.8% in assay [1] (at 21.2 µM (top of the series), tumour line D).
Take `CCOC(=O)c1ncn2c1CN(C)C(=O)c1c(I)cccc1-2`: the Potency entry in the assay on Hek293T, in the assay on JEG-3, with OV90, with PA-1, in the assay with Tov-21-G and in the assay with Tov112D was “inactive” in each case.
As for `O=C(O)Cc1ccccc1`, the Potency entry in the assay with Hek293T, in the assay with JEG-3, with PA-1, in the assay on SKOV3, with Tov-21-G and with Tov112D was “inactive” throughout. In addition, the activity, negative = cell killing was -8.63% in [1] (setting [4]), -22.9% in [1] (setting [5]) and -19.6% in [1] (setting [6]).
